# High-throughput results from PubChem.
# Only some compounds are listed: those with a hit (about 14% of all), similar ones and a draw of the others.
# Pf growth 48h: Primary qHTS for delayed death inhibitors of the malarial parasite plastid, 48 hour incubation; 310,000 compounds, 5.9% hits; P. falciparum luciferase growth in erythrocytes, 48 h; Potency, µM (titrated, usually from 28.7 µM), without a hit: at the top dose activity change, negative = inhibition, usual class: inhibitors; also: potency is read from the fitted curve at half-maximal effect
#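 Parasite viability was followed by luminescence of a genomically integrated firefly luciferase. Cultures held 0.1% parasitemia at 2% hematocrit (final), incubated under 5% CO2 at 37 C.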
# Sm TGR block: qHTS Assay for the Inhibitors of Schistosoma Mansoni Peroxiredoxins | Schistosoma mansoni thioredoxin glutathione reductase (TGR), Q962Y6 | purified TGR, DTNB reduction, TNB absorbance 405 nm | Potency, µM (highest dose often 114 µM), without a hit: at the top dose activity change, negative = inhibition, hits mostly inhibitors | 360,000 compounds, 3% hits; also: potency is read from the fitted curve at half-maximal effect; nearly all actives have a fitted effect of over 60% in size
#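 Kinetic colorimetric format: TGR-catalysed, NADPH-driven DTNB reduction monitored via TNB absorbance. Enzyme dispensed at 20 nM; compound exposure 15 min at room temperature before reaction start.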
# Giardia FBPA inh: qHTS Assay for Inhibitors of Fructose-1,6-bisphosphate Aldolase from Giardia Lamblia. A8B2U2. purified Giardia FBPA. Potency, µM (top dose mostly 59.6 µM), for the others: top-dose activity, negative = inhibition, most hits filed as inhibitors. 290,000 compounds, 0.71% hits; also: potency is read from the fitted curve at half-maximal effect; nearly all actives have a fitted effect of over 55% in size
# Target sequence (A8B2U2 whole entry, looked up): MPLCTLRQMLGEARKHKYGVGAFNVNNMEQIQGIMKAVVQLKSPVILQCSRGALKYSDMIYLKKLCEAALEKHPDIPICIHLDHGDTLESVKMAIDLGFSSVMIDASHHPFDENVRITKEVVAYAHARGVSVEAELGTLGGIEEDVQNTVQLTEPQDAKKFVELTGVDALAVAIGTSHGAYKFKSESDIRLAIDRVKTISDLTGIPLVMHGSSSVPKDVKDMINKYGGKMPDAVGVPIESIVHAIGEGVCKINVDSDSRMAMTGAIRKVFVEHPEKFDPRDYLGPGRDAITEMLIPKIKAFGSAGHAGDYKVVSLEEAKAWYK
#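 40 nM FBPA preincubated 10 min at RT with compound (up to 57.5 uM final), then substrate plus GAPDH/TPI/NAD/arsenate coupling and diaphorase/resazurin added. Fluorescence read after 20 min at RT, 525/598 nm.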
# Pf growth 96h: Primary qHTS for delayed death inhibitors of the malarial parasite plastid, 96 hour incubation; P. falciparum luciferase reporter growth, 96 h; Potency, µM (top dose mostly 28.7 µM), for inactives: top-dose activity change, negative = inhibition, usual class: inhibitors; 320,000 compounds, 6.9% hits; also: potency is read from the fitted curve at half-maximal effect
#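 Cell-based qHTS: luciferase-tagged P. falciparum in erythrocytes (2% hematocrit, 0.05% parasitemia final) incubated with compounds for 96 hours, 37 C, 5% CO2; luciferase detection reagent then added and luminescence measured.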
# HCMV inh: qHTS Assay for inhibitors of the human cytomegalovirus (HCMV) | activity change, negative = inhibition, % at 57.5 µM | 410,000 compounds, 4.5% hits | HFF cells, HCMV-luciferase reporter, 72 h; stronger effect = lower value; in the data active = activity change below about -60%; inconclusive = no clear call, values can overlap the other calls; inactive = above about -39%
#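 Steps: HFFs plated, 16 h 37C; compounds added; HCMV-luciferase added to MOI 1 PFU/cell; 72 h 37C; OneGlo reagent, 5 min room temperature; luminescence read, normalized to controls.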
# An asterisk follows results filed as active; ? = inconclusive; · = no result shown; [ ] = dose if it differs, or a comment. Unless noted, calls follow the shape of the dose curve; as a rule, active = well fitted curve in the direction sought with a large enough effect; inconclusive = small, poorly fitted or top-dose-only effect, or another doubt; inactive = no such curve, though single readings can be large; an effect the other way counts as inactive or inconclusive. % is scaled to controls: 0 for no effect and ±100 for the full control effect.
SMILES,Pf growth 48h,Sm TGR block,Giardia FBPA inh,Pf growth 96h,HCMV inh
COc1ccc(N=c2ssnc2Cl)cc1,30.5%,56.2µM*,?,15.7%,·
CN(Cc1ccccc1)c1nc2c(c(=O)[nH]c(=O)n2C)n1CCOc1ccccc1,9.28µM*,1.6%,-2.4%,?,9.0
Cc1ccc(Cl)cc1N1CCN(Cc2nc3c(c(=O)[nH]c(=O)n3C)n2Cc2ccccc2F)CC1,?,2.0%,0.3%,-25.4%,-77.1*
COC(=O)[C@@H]1C[C@@]2(O)[C@H](O)[C@H](O)[C@H](O)C[C@H]2N1Cc1cc(OC)cc(OC)c1,38.1%,1.7%,0.4%,67.8%,7.6
O=C(NC(Cc1ccccc1)C(=O)NC(Cc1ccccc1)C(=O)O)c1ccccc1 (stereo not drawn),-16.5%,28.2µM*,0.5%,47.8%,-24.3
COc1ccc(C(CNC(=O)c2ccc(OC)c(S(=O)(=O)N3CCCC3)c2)N2CCCC2)cc1 (stereo not drawn),?,-10.3%,·,10.4µM*,-20.3
CCCC(=O)N1CCN(c2ccc(NC(=O)c3sc4ccccc4c3Cl)cc2)CC1,?,6.0%,0.5%,4.65µM*,-2.2
CCC(=O)N1CCN(c2ccc(NC(=O)c3ccc([N+](=O)[O-])o3)cc2)CC1,10.4µM*,28.2µM*,-18.8%,417.3%,-98.3*
CC1(C)NC(=O)N(CCOCCSc2ccccc2)C1=O,33.9%,-2.7%,0.7%,9.28µM*,9.9
CCCn1nc(NC(=O)c2ccco2)c2cc3ccc(C)cc3nc21,-22.7%,?,0.2%,·,-31.0
O=C(Cc1ccc(Cl)cc1)NNC(=O)C(=O)NC1CCCCC1,·,·,·,·,29.3
O=S(=O)(c1ccccc1)c1nc(-c2ccccc2)oc1N1CCCCC1,·,22.4µM*,-29.3%,12.3%,8.0
NNC(=O)c1cc2ccccc2cc1O,?,-0.5%,-18.4%,10.4%,-74.0*
CNC(=O)/C(C#N)=C/c1c(N2CCN(C)CC2)nc2c(C)cccn2c1=O,16.1%,-3.0%,3.1%,-0.8%,15.5
Cc1sc(NC(=O)CSC2=NCCS2)nc1-c1ccccc1,·,-20.1%,0.4%,-57.6%,-23.6
CC(=O)c1ccc(NC(=O)C(C)n2nc(-c3ccccc3)c3cc(Cl)ccc32)cc1 (stereo not drawn),?,2.0%,4.4%,1.17µM*,-17.8
CCc1ccc(Cn2c(CNS(=O)(=O)c3ccc4c(c3)CCCC4)nc3cccnc32)cc1,·,-0.3%,·,·,11.2
COCCCNC(=O)Cn1cc(/C=C(\C#N)C(=O)NC2CC2)c2ccccc21,3.4%,-1.7%,9.8%,?,7.1
C[C@@H]1CN([C@@H](C)CO)C(=O)c2cc(Br)cnc2O[C@H]1CN(C)Cc1cccc(C(=O)O)c1,·,·,·,·,11.8
O=C(NC1CCCCC1)C(c1ccco1)N(Cc1cccs1)C(=O)Cn1nnc2ccccc21 (stereo not drawn),?,-13.2%,11.1%,·,-26.0
Cc1ccc(-c2c(C(=O)N/N=C/c3cccnc3)nnn2-c2nonc2N)cc1,?,-5.3%,-20.7%,?,-20.7
CC(C)CC(CO)N1CCN(C(=O)c2ccc(Cl)cc2)CCC1=O (stereo not drawn),·,·,·,·,3.1
CCOc1cc(/C=N/NC(=O)c2ccc(CN3CCOCC3)cc2)ccc1OCc1ccccc1,?,-6.2%,6.0%,?,-72.7*
Cn1ncc2c1NC(c1ccc(F)cc1)SCC2=O (stereo not drawn),·,·,·,·,-20.7
Cc1cccc2nc(-c3ccccc3)nc(N[C@@H](CO)c3ccccc3)c12,13.1µM*,3.8%,-2.7%,13.1µM*,5.0
CC(C)(C)OC(=O)NC(CNCc1ccccc1)Cc1ccccc1 (stereo not drawn),?,-7.5%,·,?,23.0
COc1cccc(C(=O)N(c2ccc(OC)cc2OC)C2C=CS(=O)(=O)C2)c1 (stereo not drawn),?,14.8%,-0.7%,?,5.1
CCOC(=O)c1ccc(NC(=O)C2CCN(C(=O)c3ccc(OC)c(OC)c3)CC2)cc1,?,0.7%,2.3%,·,-17.0
O=C1c2ccccc2CCCC12N=NCC2c1cccc2ccccc12 (stereo not drawn),2.62µM*,0.5%,-8.2%,1.85µM*,-12.3
